Molecules are shown by their SMILES.

Data on ten compounds can be found in ChEMBL document CHEMBL1961873, “Compounds: GSK PKIS; Assays: Nanosyn kinase panel” (2012).

For test [1], the target named is T1, Serine/threonine-protein kinase Nek9 (Homo sapiens) (UniProt Q8TD19).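 Note: each value is a mean percent inhibition of NEK9.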
T1 sequence (whole entry): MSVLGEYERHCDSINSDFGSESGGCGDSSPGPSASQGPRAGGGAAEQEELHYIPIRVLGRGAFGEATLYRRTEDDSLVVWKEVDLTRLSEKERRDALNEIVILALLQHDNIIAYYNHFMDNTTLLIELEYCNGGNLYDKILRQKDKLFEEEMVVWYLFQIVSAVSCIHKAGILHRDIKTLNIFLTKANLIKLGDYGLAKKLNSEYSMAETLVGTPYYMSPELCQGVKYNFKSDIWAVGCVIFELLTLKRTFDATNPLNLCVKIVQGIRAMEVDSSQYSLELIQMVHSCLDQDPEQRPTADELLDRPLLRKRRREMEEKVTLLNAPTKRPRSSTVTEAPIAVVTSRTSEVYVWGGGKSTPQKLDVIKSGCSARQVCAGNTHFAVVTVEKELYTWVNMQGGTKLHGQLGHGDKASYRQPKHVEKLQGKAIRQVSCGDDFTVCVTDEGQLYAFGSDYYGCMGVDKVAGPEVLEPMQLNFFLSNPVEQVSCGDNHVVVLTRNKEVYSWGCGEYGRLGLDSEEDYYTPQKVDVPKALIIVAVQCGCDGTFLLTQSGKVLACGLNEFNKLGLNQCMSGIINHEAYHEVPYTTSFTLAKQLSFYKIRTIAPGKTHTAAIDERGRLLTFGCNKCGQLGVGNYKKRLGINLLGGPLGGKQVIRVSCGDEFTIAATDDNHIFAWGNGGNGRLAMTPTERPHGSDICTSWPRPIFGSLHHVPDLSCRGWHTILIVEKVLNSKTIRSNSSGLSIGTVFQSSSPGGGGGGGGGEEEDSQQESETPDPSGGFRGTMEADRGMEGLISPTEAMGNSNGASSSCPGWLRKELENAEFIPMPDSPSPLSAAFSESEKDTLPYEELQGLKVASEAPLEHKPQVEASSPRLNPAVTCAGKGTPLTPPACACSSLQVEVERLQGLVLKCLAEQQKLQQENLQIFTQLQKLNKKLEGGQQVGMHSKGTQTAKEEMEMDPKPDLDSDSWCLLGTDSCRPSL
The conditions noted are these: at 1 µM.

Test [2] has as its target Serine/threonine-protein kinase PLK1 (Homo sapiens) (UniProt P53350). The conditions noted are these: at 0.1 µM.
The target is the same in test [3]. The note with it: at 1 µM.
Test [4] addresses T2, Dual specificity protein kinase TTK (Homo sapiens) (UniProt P33981).
T2 sequence (whole entry): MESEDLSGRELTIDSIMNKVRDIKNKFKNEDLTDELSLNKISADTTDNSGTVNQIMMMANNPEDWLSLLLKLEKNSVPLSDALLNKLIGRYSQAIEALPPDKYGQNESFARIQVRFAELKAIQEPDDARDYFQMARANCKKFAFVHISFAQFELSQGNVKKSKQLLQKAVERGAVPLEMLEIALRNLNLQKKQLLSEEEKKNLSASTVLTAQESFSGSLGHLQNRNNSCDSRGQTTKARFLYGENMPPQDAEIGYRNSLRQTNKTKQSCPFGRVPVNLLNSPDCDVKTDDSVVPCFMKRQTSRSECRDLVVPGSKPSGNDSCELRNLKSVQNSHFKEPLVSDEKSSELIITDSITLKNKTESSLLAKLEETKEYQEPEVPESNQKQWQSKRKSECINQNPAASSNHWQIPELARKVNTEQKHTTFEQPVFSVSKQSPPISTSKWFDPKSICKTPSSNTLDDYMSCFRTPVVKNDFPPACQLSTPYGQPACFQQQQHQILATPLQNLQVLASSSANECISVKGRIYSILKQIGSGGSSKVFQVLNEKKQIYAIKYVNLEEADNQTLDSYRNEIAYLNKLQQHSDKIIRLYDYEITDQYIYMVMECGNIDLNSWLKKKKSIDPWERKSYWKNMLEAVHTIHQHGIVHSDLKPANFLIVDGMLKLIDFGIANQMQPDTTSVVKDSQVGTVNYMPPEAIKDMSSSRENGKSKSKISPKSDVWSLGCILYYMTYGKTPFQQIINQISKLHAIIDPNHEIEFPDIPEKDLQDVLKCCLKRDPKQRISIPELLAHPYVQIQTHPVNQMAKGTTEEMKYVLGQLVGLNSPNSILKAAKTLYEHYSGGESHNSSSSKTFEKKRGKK
The note with it: at 0.1 µM.

For test [5], the system named is T3, Receptor-type tyrosine-protein kinase FLT3 (Homo sapiens), P36888 [D835Y].
T3 sequence (whole entry): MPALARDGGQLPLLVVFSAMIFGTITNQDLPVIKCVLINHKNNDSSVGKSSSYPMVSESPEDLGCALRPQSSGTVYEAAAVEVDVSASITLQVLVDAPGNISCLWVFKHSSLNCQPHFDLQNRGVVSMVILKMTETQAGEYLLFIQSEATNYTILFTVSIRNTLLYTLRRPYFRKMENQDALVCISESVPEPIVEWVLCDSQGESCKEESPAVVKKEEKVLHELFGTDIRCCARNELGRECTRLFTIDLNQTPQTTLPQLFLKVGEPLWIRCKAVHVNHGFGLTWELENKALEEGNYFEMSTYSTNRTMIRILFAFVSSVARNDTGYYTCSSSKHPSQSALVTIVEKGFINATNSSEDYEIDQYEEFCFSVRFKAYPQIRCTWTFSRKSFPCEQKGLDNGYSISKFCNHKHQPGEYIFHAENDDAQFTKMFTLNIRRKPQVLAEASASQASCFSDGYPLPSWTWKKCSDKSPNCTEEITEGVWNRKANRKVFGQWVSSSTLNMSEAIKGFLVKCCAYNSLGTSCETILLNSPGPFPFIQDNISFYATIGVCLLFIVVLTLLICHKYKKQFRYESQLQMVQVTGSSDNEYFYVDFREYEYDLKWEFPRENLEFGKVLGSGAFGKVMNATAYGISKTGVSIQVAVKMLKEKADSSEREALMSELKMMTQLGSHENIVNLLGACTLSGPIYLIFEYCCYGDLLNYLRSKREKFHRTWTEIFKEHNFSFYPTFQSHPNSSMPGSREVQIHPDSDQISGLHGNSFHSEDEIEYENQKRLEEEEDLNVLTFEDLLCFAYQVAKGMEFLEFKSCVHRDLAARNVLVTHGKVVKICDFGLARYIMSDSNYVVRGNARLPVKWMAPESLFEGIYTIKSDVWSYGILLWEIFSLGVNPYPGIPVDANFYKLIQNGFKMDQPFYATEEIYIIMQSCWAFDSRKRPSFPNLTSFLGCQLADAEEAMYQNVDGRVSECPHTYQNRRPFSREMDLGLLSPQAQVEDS
The conditions noted are these: at 1 µM.

In test [6] the target is Vascular endothelial growth factor receptor 3 (Homo sapiens) (UniProt P35916). The note with it: at 0.1 µM.
Chain of Vascular endothelial growth factor receptor 3 (Homo sapiens) (P35916 whole entry): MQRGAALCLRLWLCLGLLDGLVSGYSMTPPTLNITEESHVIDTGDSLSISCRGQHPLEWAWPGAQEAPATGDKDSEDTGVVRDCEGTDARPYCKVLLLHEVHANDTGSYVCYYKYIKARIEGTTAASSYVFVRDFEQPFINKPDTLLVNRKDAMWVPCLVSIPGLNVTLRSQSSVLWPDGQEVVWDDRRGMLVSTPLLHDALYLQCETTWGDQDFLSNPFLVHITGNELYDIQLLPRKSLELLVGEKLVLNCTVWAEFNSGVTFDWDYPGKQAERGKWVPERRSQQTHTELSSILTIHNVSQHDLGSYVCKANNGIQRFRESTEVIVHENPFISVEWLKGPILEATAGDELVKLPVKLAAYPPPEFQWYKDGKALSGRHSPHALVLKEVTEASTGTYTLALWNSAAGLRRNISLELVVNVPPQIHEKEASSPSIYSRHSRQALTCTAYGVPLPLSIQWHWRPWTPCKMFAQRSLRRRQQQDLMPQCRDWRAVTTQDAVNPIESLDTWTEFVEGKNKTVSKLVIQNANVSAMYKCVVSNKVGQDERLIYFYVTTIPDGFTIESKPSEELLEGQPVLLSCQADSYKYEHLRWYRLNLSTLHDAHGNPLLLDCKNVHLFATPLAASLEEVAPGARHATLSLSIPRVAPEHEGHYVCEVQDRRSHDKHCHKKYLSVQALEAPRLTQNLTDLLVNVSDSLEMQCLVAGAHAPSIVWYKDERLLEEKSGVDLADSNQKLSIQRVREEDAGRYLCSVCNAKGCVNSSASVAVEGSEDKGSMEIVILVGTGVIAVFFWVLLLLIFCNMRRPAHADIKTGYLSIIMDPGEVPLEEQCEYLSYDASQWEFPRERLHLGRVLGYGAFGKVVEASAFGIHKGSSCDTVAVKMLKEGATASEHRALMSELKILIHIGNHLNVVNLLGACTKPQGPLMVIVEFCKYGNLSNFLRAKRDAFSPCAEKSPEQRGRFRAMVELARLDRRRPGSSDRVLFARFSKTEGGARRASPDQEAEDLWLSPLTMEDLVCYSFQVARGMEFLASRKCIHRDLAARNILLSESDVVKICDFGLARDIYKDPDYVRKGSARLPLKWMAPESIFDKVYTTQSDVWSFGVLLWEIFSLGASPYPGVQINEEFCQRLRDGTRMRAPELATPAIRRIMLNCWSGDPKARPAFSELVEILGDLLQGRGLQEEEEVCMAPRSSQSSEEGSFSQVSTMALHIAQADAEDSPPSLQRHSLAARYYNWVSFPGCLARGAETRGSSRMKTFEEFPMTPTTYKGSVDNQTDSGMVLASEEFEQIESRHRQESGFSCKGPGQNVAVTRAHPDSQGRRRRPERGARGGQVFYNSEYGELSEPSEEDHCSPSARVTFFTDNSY
Test [7] has the same target. The conditions noted are these: at 1 µM.
Test [8] addresses Macrophage colony-stimulating factor 1 receptor (Homo sapiens) (UniProt P07333). The note with it: at 0.1 µM.
Test [9] has the same target. The note with it: at 1 µM.
For test [10], the target named is Tyrosine-protein kinase Fyn (Homo sapiens) (UniProt P06241). The note with it: at 0.1 µM.
Chain of Tyrosine-protein kinase Fyn (Homo sapiens) (P06241 2-537 limits assumed): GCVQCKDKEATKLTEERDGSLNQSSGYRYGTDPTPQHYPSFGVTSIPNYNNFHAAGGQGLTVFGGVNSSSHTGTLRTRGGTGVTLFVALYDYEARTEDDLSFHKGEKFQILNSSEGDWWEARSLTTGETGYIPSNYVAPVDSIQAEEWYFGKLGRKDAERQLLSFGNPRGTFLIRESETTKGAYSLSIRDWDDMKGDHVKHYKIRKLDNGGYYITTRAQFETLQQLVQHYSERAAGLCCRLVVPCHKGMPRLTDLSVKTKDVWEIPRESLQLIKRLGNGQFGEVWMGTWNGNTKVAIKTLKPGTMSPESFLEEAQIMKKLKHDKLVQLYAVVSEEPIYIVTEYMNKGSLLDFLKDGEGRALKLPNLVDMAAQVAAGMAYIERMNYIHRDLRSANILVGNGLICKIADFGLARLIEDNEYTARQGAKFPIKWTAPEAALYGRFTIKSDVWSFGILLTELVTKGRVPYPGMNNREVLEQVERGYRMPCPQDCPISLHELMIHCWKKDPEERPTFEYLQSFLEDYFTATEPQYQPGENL

Chain of Macrophage colony-stimulating factor 1 receptor (Homo sapiens) (P07333 whole entry): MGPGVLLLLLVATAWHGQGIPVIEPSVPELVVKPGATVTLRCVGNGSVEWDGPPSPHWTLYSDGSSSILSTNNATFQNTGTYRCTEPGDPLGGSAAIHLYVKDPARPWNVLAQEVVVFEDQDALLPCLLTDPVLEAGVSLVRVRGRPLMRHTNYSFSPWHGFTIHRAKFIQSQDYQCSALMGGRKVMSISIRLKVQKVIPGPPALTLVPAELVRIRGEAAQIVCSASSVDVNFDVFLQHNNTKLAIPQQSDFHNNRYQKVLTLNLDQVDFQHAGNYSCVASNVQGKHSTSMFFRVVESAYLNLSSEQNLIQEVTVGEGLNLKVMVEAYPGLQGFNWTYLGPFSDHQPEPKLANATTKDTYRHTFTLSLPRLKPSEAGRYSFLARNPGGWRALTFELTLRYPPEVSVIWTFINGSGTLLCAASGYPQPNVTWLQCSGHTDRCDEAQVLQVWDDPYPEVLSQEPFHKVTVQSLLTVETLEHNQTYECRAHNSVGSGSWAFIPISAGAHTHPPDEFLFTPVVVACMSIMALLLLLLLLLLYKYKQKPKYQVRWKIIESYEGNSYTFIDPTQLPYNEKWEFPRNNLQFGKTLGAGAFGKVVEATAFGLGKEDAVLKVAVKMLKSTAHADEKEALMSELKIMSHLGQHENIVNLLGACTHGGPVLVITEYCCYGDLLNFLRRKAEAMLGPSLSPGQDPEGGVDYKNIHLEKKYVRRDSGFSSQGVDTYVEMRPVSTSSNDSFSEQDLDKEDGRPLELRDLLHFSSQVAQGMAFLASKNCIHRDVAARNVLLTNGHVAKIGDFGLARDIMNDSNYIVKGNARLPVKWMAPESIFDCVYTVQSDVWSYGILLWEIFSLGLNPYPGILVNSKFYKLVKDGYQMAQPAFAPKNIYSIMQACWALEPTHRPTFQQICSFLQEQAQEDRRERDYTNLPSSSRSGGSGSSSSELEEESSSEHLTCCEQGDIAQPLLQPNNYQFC
Chain of Serine/threonine-protein kinase PLK1 (Homo sapiens) (P53350 whole entry): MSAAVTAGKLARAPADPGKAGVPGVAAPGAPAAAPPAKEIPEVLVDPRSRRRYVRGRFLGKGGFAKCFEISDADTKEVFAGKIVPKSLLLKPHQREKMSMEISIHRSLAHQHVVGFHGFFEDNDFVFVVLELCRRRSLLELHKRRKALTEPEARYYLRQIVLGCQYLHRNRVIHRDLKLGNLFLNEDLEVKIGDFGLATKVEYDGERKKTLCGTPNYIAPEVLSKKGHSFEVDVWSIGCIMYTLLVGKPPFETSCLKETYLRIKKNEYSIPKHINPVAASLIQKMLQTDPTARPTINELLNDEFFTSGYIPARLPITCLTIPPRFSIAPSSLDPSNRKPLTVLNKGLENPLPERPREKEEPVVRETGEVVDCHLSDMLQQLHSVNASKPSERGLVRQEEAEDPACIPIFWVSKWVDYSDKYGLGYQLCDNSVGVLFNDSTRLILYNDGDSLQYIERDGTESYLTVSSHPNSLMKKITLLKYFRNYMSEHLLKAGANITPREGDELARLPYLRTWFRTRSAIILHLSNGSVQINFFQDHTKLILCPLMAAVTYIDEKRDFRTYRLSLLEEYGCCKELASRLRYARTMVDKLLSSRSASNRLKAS

With `COc1cc2ncn(-c3cc(OCc4ccccc4Cl)c(C(N)=O)s3)c2cc1OC`, the inhibition in test [1] came out at 55.5%; in test [2] it was 93.8%; in [3] it was 96.3%; in [4], 2.78%; in [5] it was 9.43%; in [6], 11.9%. Besides, the inhibition in test [7] is 54.8%; in test [8] it was 1.91%; in test [9] it was 23.7%; in [10], 2.79%.

Consider `COc1ccc(-c2ccncc2)cc1C(N)=O`, for which the inhibition in [1] turned out to be 2.67%; in [2] it was 5.64%; in test [3] it was 6.97%; in [4] it was 5.37%; in [5], 3.51%; in [6], 3.2%. Moreover, the inhibition was 2% in test [7], 2.6% in [8], 5.33% in test [9] and 2.01% in test [10].

Consider `CCN1CCC(CC(=O)Nc2n[nH]c3nc(-c4cccs4)c(Br)cc23)CC1`, for which the inhibition in test [1] is 0.2%; in test [2] it was -3.36%; in test [3] it was -3.47%; in [4], -6.26%; in test [5], 10.7%; in test [6] it was 1.17%. The inhibition is 2.51% in test [7], -2.02% in test [8], 0.93% in [9] and -0.42% in test [10].

`CCn1c(-c2nonc2N)nc2c(C#CC(C)(C)O)nc(OC[C@@H](N)c3ccccc3)cc21`: the inhibition in test [1] was -5.29%; in test [2], 7.34%; in test [3], 0.17%; in test [4], -3.32%; in test [5] it was 2.58%; in test [6] it was 17.4%. Moreover, the inhibition was 68.9% in test [7], -0.21% in test [8], -0.91% in [9] and 2.28% in test [10].

As for `Cc1nnc(-c2ccc(C)c(-c3ccc(C(=O)Nc4cccc(C#N)c4)cc3)c2)o1`, the inhibition in [1] was 6.96%; in test [2], 2.65%; in [3], 1.18%; in test [4], 3.88%; in [5] it was 1.89%; in [6] it was -1.08%. Moreover, the inhibition is 1.02% in [7], -0.4% in test [8], 0.77% in test [9] and 3.8% in test [10].

For the compound `COC(=O)Nc1nc2cc(Oc3cccc(NC(=O)Nc4cc(C(F)(F)F)ccc4F)c3)ccc2[nH]1`, the inhibition in test [1] worked out at 0.95%; in test [2] it was 1.57%; in [3] it was 0.56%; in test [4], 0.37%; in test [5] it was 0.94%; in [6] it was 1.33%. Also, the inhibition in test [7] was 11.4%; in [8] it was 4.37%; in [9], 27.8%; in [10], 1.12%.

In the case of `c1cnn2ncc(-c3ccnc(Nc4ccc5c(c4)OCCO5)n3)c2c1`, the inhibition was found to be 49.9% in test [1]; 8.35% in [2]; 29.4% in test [3]; 11.9% in test [4]; 36.1% in test [5]; 8.6% in test [6]. Besides, the inhibition in [7] came to 21.8%; in test [8], 44.5%; in [9] it was 85.7%; in test [10], 1.57%.

Regarding `CS(=O)(=O)Nc1ccc(N/C=C2\C(=O)Nc3ccccc32)cc1`, the inhibition in [1] was 9.7%; in test [2], -2.87%; in test [3] it was -1.15%; in test [4] it was -2.98%; in test [5], 59.1%; in test [6] it was 4.02%. In addition, the inhibition in test [7] was 30.6%; in test [8], 7.03%; in test [9], 41.7%; in test [10], 0.12%.

Take `CCc1cccc(NC(=O)Nc2ccc(Oc3ccc4nc(NC(=O)OC)[nH]c4c3)cc2)c1`: the inhibition worked out at 3.95% in [1]; 2.03% in [2]; 1.1% in test [3]; 6.8% in [4]; 6.29% in test [5]; 7.64% in test [6]. Further, the inhibition is 16.3% in test [7], 44.8% in test [8], 54.6% in [9] and -2.29% in test [10].

For the compound `Nc1ncnc2occ(-c3ccc(NC(=O)Nc4cc(C(F)(F)F)cc(C(F)(F)F)c4)cc3)c12`, the inhibition is -1.98% in test [1]; 2.75% in [2]; 1.86% in test [3]; 1.59% in test [4]; 33.2% in test [5]; 9.31% in test [6]. In addition, the inhibition came to 56.5% in test [7], 51.2% in [8], 95.3% in test [9] and 0.55% in test [10].

What is called inhibition is the drop in the measured response relative to a control, in per cent.
